HSF1 inh = HSF1 inhibitors in luciferase reporter cells, primary screen, cell-based, NIH3T3, luminescence | NIH3T3-HGL HSE-luciferase, MG132-induced, luminescence 8 h; hits give low values | activity change, negative = inhibition, % at 7.5 µM (by protocol) | 300,000 compounds, 0.77% hits;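 active means more than half of replicate wells show activity change below -50%, luminescence cut by over half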;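 further: luciferase reports HSF-1 transcriptional activity via heat shock element; 0% = median of DMSO wells and -100% = zero luminescence signal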
FXN GAA850 act = FXN promoter activators, primary screen, cell-based, luciferase luminescence, HEK293 lucGAA850; HEK293 lucGAA850 FXN promoter luciferase reporter, 24 h; percent of 10 µM SAHA response; activation, % at 6 µM; 360,000 compounds, 0.56% hits; AID 540364, 2011;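 active means activation above the average of all compounds screened plus 3 SD, cutoff fixed separately per campaign, cut at about 7.5% in these data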;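 further: 0% = DMSO wells and 100% = 10 µM SAHA wells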
HSF1 activator = HSF-1 activators, primary screen, NIH3T3-HGL cells, MG132 stress, luminescence, single point; 300,000 compounds, 1.7% hits; activation, % at 9 µM; NIH3T3-HGL HSF-1 luciferase reporter, 8 h; 100% = twice DMSO control signal; AID 504408, 2011;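 active means mean replicate activation of at least 50% with a set share of replicates each reaching 50%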;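 further: 0% = median of the neutral control wells and 100% = twice that signal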
DAX1 inh = DAX1 (NR0B1) inhibitors, primary screen, cell-based, HEK293, Gal4-DAX1, luciferase luminescence. Nuclear receptor subfamily 0 group B member 1 (Homo sapiens), P51843. HEK293 Gal4-DAX1 luciferase reporter. inhibition, % at 6.75 µM. 340,000 compounds, 0.99% hits. AID 504766, 2011;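 active means inhibition above the mean over all tested compounds plus 3 SD, cut at about 4.2% in these data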;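 further: 0% = DAX1-transfected cells with DMSO and 100% = empty-vector control cells with DMSO; inhibition shows as a rise in luminescence from relieved DAX1 repression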
Target sequence (P51843 207-470 limits assumed): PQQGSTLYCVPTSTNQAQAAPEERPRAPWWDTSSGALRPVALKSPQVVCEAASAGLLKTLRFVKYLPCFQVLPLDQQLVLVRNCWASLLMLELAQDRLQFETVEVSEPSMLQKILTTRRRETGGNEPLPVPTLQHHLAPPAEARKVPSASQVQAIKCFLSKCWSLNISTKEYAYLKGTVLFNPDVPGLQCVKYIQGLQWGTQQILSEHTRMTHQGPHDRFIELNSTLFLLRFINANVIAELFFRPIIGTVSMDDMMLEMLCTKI
AHR activator = AHR activators, primary screen, cell-based, luminescence, luciferase reporter, human; Aryl hydrocarbon receptor (Homo sapiens), P35869; AHR-responsive luciferase reporter cells; activation, % at 5 µM; 320,000 compounds, 2.5% hits; in the data active means activation above about 47%;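 further: 0% = vehicle wells and 100% = reference agonist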
Numbers without * were called inactive; · = no result shown. A selection: hits, their analogues and other compounds. The true share with any hit is near 5.4%.

SMILES | HSF1 inh | FXN GAA850 act | HSF1 activator | DAX1 inh | AHR activator
O=C(N/N=C/c1c[nH]c2ccccc12)c1ccccc1 | 7.2 | 4.7 | 20.2 | 6.1* | 17.1
O=C(CSCc1ccccc1Cl)Nc1ccc2c(c1)OCCO2 | 0.7 | 0.8 | -9.6 | 5.8* | -1.7
CC(=O)c1ccc(NC(=O)CNCc2cccs2)cc1 | 24.0 | 3.7 | 21.2 | 1.6 | 2.4
CC(CN1CCCCC1)OC(=O)c1ccco1 (centres undefined) | -7.0 | -0.7 | -14.8 | 0.1 | -1.6
COC(=O)c1ccc(CSc2nc3ccccc3c(=O)n2C)o1 | 7.5 | 2.8 | -14.1 | 0.5 | 0.5
Cc1ccc(C(=O)N/C(=C\c2cn(C)c3ccccc23)C(=O)OCCN(C)C)cc1 | -1.1 | 0.6 | -8.3 | 0.4 | 46.0
Cc1ccc(N/C=C/C(=O)c2ccccc2)cc1Br | 16.5 | 3.0 | 21.5 | 1.6 | 54.6*
Cc1[nH]n(C(N)=S)c(=O)c1N=Nc1cc(-c2ccc(Br)cc2)[nH]n1 | 14.0 | 0.7 | 27.1 | · | 54.9*
Cc1ccc(Cl)cc1NC(=O)c1cc(S(=O)(=O)N2CCOCC2)cn1C | -0.2 | -0.1 | 4.6 | -0.1 | -0.1
O=c1[nH]c(SCc2ccccc2[N+](=O)[O-])nc2nc[nH]c12 | 3.5 | 2.5 | 27.0 | 0.0 | 6.3
O=C(Nc1cccc2ncccc12)c1ccc([N+](=O)[O-])o1 | -7.4 | 0.2 | -7.8 | -0.9 | -0.4
Cc1cccc(C(=O)NNC(=O)CCn2nnc3ccccc32)c1 | 33.4 | -1.1 | 88.8* | -0.1 | 0.5
CN(C)c1ccc(/C=N/n2c(C3CCCCC3)n[nH]c2=S)cc1 | -3.2 | 3.1 | -15.2 | -1.3 | -2.0
COc1ccc2c(c1)CCc1sc(NC(=O)c3ccco3)nc1-2 | 25.5 | 1.9 | 32.3 | -0.6 | 4.1
O=C1OC(Cc2ccccn2)C(=O)C1=C1SCCS1 (centres undefined) | 11.2 | 1.6 | 3.2 | 0.0 | 60.0*
COc1ccc(C(=O)Nc2ccc3c(c2)nc(CN2CCN(C(C)=O)CC2)n3C)cc1 | 4.5 | 1.1 | 10.0 | -0.4 | 0.9
O=[N+]([O-])c1cc(/C=N\Nc2nccs2)ccc1O | -8.8 | · | -0.2 | · | ·
O=C(/C=C/c1ccc(Br)o1)NCCCN1CCOCC1 | -65.8* | 2.0 | -68.3 | -0.7 | -1.0
Cc1cc(Br)cc2c1NC(=O)C2(O)CC(=O)c1ccco1 (centres undefined) | -4.6 | 0.2 | -10.9 | -1.7 | 2.4
CCOc1ccc(/C=N/Nc2nc(C)cs2)c(O)c1 | -11.7 | 2.4 | -21.2 | 4.5* | ·
Cc1ccc(/C=N/NC(=S)N2CCOCC2)cc1 | 17.4 | 5.6 | 13.9 | 0.6 | 8.3
CCN(CCO)c1nc(SC)nc2c1sc1nc(-c3ccco3)c3c(c12)CCC3 | 36.2 | -1.8 | 58.0* | -1.1 | 1.4
Cc1onc(-c2c(F)cccc2Cl)c1C(=O)c1ccccc1 | -60.9* | -0.9 | -70.6 | -1.3 | -1.1
COc1ccc(CCNC(=O)c2cc(C)oc2C)cc1 | -7.1 | 0.8 | -3.6 | -0.5 | -3.3
CC(=O)Nc1cccc(NC(=O)NC2CC(=O)N(c3ccc4c(c3)OCCO4)C2)c1 (centres undefined) | · | 0.2 | · | 0.1 | ·
SMILES | HSF1 inh | FXN GAA850 act | HSF1 activator | DAX1 inh | AHR activator
CCc1nc(C)cn1S(=O)(=O)c1ccc2c(c1)OCCO2 | · | 0.2 | · | 0.7 | ·
N#Cc1cnn2c(-c3cccc([N+](=O)[O-])c3)ccnc12 | · | 2.4 | · | -0.6 | -5.3
Cc1ccc(Cn2c(CCC(=O)O)nc3ncccc3c2=O)cc1 | -8.0 | 2.0 | -11.3 | 1.8 | ·
O=C(Nc1ccc(F)cc1F)c1cc2nc3c(c(C(F)(F)F)n2n1)CCCC3 | -55.2* | -1.9 | -61.8 | 1.2 | 3.4
Cc1[nH][nH]c(=O)c1N=Nc1ccc(Cl)cc1 | -3.1 | 0.7 | 6.8 | -1.5 | 51.0*
O=C(CNC(=S)N(Cc1ccccc1)Cc1cccnc1)N1CCOCC1 | 5.5 | -0.1 | 8.7 | -0.2 | -0.4
CCCC(=O)N1CCN(c2ccc(NC(=O)c3cc4ccccc4o3)cc2Cl)CC1 | -78.8* | -15.4 | -77.8 | -5.0 | -6.5
COc1ccccc1N1CCN(C(=O)/C=C/c2ccco2)CC1 | -0.7 | 3.0 | 27.1 | 1.7 | 4.2
COc1ccccc1CNC(=O)c1ccc(NS(=O)(=O)c2cccs2)cc1 | 15.2 | 0.3 | 64.4* | -0.9 | 10.3
Cc1ccc(N=C2C(=O)Nc3ccccc32)cc1C | 8.8 | 2.5 | 51.3* | -1.1 | 12.7
COc1ccc(NC(=O)COc2cccc3c2CCN(C)C3=O)c(OC)c1 | 0.2 | -1.1 | -3.4 | -0.7 | 77.4*
COc1ccc(CCNc2oc(COc3ccc(Br)cc3)nc2C#N)cc1OC | 32.8 | 1.1 | 55.8* | -2.7 | 8.1
COc1ccccc1N1CCN(/N=C/C=C\c2ccco2)CC1 | 55.0 | 4.3 | 79.9* | 1.1 | -1.7
CC(NC(=O)COC(=O)c1c[nH]c2ccccc12)c1ccccc1 (centres undefined) | · | -3.3 | · | -1.0 | 55.9*
NC(=O)c1c(NC(=O)c2ccc(F)cc2Cl)sc2c1CCC2 | -18.3 | 5.3 | -1.2 | 1.0 | 56.5*
O=[N+]([O-])c1cc2c(cc1CN1CCN(CCOCCO)CC1)OCO2 | -3.7 | 1.8 | -6.8 | 4.4* | 0.1
O=C(Nc1ccc2nc(-c3cccnc3)[nH]c2c1)c1ccccc1F | -63.0* | 1.3 | -71.6 | -0.7 | -19.3
Cc1ccc(C(C)C)c(OCCCCCN2CCOCC2)c1 | -9.1 | -0.2 | -7.2 | -0.3 | -0.9
Cc1ccccc1NC(=O)c1ccccc1NC(=O)c1ccco1 | -4.5 | 2.2 | -6.4 | -0.8 | 26.0
Cc1ccc(S(=O)(=O)N(C)C[C@H]2Oc3cc(C#Cc4ccccc4)ccc3S(=O)(=O)N([C@H](C)CO)C[C@@H]2C)cc1 | · | -1.6 | · | -0.2 | ·
COc1ccc(NC(=O)COC(=O)c2cc(OC)c(OC)c(OC)c2)c([N+](=O)[O-])c1 | -2.5 | 3.2 | -11.2 | -0.6 | -0.6
Cc1cccc(-c2nnc(NC(=O)c3cccs3)s2)c1 | -79.7* | 0.5 | -83.7 | 4.3* | 47.8*
CC(=O)CSc1nnc2cc(C)c3ccccc3n12 | -1.5 | 2.0 | 12.1 | -1.2 | 21.1

Screens deposited in PubChem by several laboratories.
